Test results from PubChem BioAssay (NCI).
Compounds without any hit were thinned out: in the full panel of roughly 83,000, 20% have a hit.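 Plates (96-well) were seeded with cells, treated with compound at one concentration, and incubated for 48 hours before percent growth was determined.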 Values without a mark were called inactive. The source made the active and inactive calls. How the source made its calls: active means growth percent below 10; inactive means the rest.

These compounds were tested on HCC-2998 colon (assay: NCI-60 one-dose screen, 48 h (100 = growth as untreated, 0 = no growth, -100 = all killed)). Details: 10 µM unless noted.

SMILES | growth
COC(=O)c1c(C)nc(C)c2c1C(=O)C=C(NCc1ccccc1)C2=O | 96.2%
COc1ccc2[nH]cc(-c3nonc3-c3c[nH]c4ccc(Br)cc34)c2c1 | 22.2%
C=C(C)[C@@H]1CC[C@]2(COC3CCCCO3)CC[C@]3(C)[C@H](CC[C@@H]4[C@@]5(C)C=C(C=O)C(=O)C(C)(C)[C@@H]5CC[C@]43C)[C@@H]12 (stereo not given in full) | -59% (active)
CCOc1ncc([N+](=O)[O-])c(OCC)n1 | 99.4%
c1ccc(-c2c(-c3ccccc3)[n+](Cc3ccc4ccccc4c3)cn2Cc2ccc3ccccc3c2)cc1 | -93.3% (active)
Cn1cc(-c2csc(-c3cn(CCCN4CCOCC4)c4ccc(F)cc34)n2)c2cccnc21 | 65.4%
Cc1cn(C)cn1 | 108%
COC(=O)c1sccc1-c1cc(O)c(C(=O)Nc2ccccc2)s1 | 109%
CCCCCc1ccc(S(=O)(=O)Nc2ccc3nc(N)oc3c2)cc1 | 98.5%
CCN(CC)CCCC(Cc1ccccc1)Nc1c2ccc(Cl)cc2nc2ccc(OC)cc12 (stereo not given) | -72.1% (active)
CNCC[C@H](Oc1cccc2ccccc12)c1cccs1 | 79%
CCOC(=O)c1cnn(CC(C)O)c1NC(=O)NCc1cccc(F)c1 (stereo not given) | 94.9%
N#Cc1ccc(/C=C/c2cn(-c3ccccc3)nc2-c2cccc([N+](=O)[O-])c2)cc1 | 82%
O=C(/C=C/c1ccco1)Nc1ncc(Cc2cc(Cl)ccc2Cl)s1 | 13.9%
CCOC(=O)c1nnn(Cc2cc(=O)oc3ccc(O)cc23)c1C | 97.3%
